# Values joined by “and” are separate entries in the source; they are usually repeats but may differ in a detail not shown here. Equal entries are not always repeated. Active and inactive are the calls of the source. Unless noted, how the calls were made is not given here.
# Target: Single-stranded DNA-binding protein (Escherichia coli (strain K12)) (UniProt P0AGE0)
# Test: E. coli SSB displacement from DNA, counter-screen for HCV NS3 helicase inhibitor project, biochemical, fluorescence polarization, NIH Clinical Collection (AID 743271; in the data active means inhibition above about 28%)
# Conditions: stronger effect = higher value, concentration not given here
row,Compound,inhibition
1,CN(C)CC[C@@H](c1ccc(Br)cc1)c1ccccn1,-3.18% (inactive)
2,CC(C(=O)O)c1ccc(CC2CCCC2=O)cc1 (configuration not stated),4.52% (inactive)
3,Cc1cn([C@H]2C=C[C@@H](CO)O2)c(=O)[nH]c1=O,-0.87% (inactive) and -5.05% (inactive)
4,C[C@H](NC(CCc1ccccc1)C(=O)O)C(=O)N1CCC[C@H]1C(=O)O (some centres not stated),2.98% (inactive)
5,CCOC(=O)c1ncn2c1CN(C)C(=O)c1cc(F)ccc1-2,-0.1% (inactive)
6,CC(=O)[C@]1(O)Cc2c(O)c3c(c(O)c2[C@@H](O[C@H]2C[C@H](N)[C@H](O)[C@H](C)O2)C1)C(=O)c1ccccc1C3=O,14.5% (inactive)
7,Cc1[nH]c(=O)c(C#N)cc1-c1ccncc1,-3.18% (inactive)
8,Nc1nc2c(ncn2COC(CO)CO)c(=O)[nH]1,-2.76% (inactive)
9,CCN1CCC[C@H]1CNC(=O)c1c(O)c(Cl)cc(Cl)c1OC,7.6% (inactive)
10,Cc1cccc(C)c1NC(=O)C(C)N (configuration not stated),-3.95% (inactive)
11,Nc1nnc(-c2cccc(Cl)c2Cl)c(N)n1,-1.64% (inactive)
12,CCN1CCCC1CNC(=O)c1cc(S(=O)(=O)CC)c(N)cc1OC (configuration not stated),-4.72% (inactive)
13,Clc1ccc2nsnc2c1NC1=NCCN1,-2.76% (inactive)
14,CCc1c(C)[nH]c2c1C(=O)C(CN1CCOCC1)CC2 (configuration not stated),1.81% (inactive)
15,COc1ccccc1N1CCN(CC(O)COc2cccc3ccccc23)CC1 (configuration not stated),5.29% (inactive)
16,CN(C)CC[C@@H](c1ccc(Cl)cc1)c1ccccn1,-2.76% (inactive)
17,Brc1c(NC2=NCCN2)ccc2nccnc12,-3.53% (inactive)
18,O=C1N(c2ccccc2)c2ccccc2C1(Cc1ccncc1)Cc1ccncc1,-1.18% (inactive)
19,CN(Cc1cnc2nc(N)nc(N)c2n1)c1ccc(C(=O)N[C@@H](CCC(=O)O)C(=O)O)cc1,26.9% (inactive)
20,Nc1ccn([C@H]2CC[C@@H](CO)O2)c(=O)n1,-1.64% (inactive)
21,CCN1CCC[C@H]1CNC(=O)c1cc(S(N)(=O)=O)ccc1OC,6.06% (inactive)
22,Oc1ccc(C2CNCCc3c2cc(O)c(O)c3Cl)cc1 (configuration not stated),-7.03% (inactive)
23,NC1CCN(c2cccc(Cl)n2)CC1,133% (active)
24,COc1ccc(C2CNC(=O)C2)cc1OC1CCCC1 (configuration not stated),-0.1% (inactive)
25,CNCC(O)c1ccc(O)c(O)c1 (configuration not stated),15.5% (inactive)
26,OCc1cc(C(O)CNCCCCCCOCCCCc2ccccc2)ccc1O (configuration not stated),-2.76% (inactive)

# Test system: not listed separately
# Test: fluorescence interference in NS3h assay format, artefact control for HCV NS3 helicase inhibitor project, biochemical, NIH Clinical Collection (AID 743272);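 further: HCV NS3 helicase with a Cy5 labelled single stranded DNA probe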
# Conditions: fluorescence interference counterscreen, stronger effect = lower value
row,Compound,fluorescence ratio
1,CN(C)CC[C@@H](c1ccc(Br)cc1)c1ccccn1,0.87 (inactive)
2,CC(C(=O)O)c1ccc(CC2CCCC2=O)cc1 (configuration not stated),1.09 (inactive)
3,Cc1cn([C@H]2C=C[C@@H](CO)O2)c(=O)[nH]c1=O,0.98 (inactive) and 1.04 (inactive)
4,C[C@H](NC(CCc1ccccc1)C(=O)O)C(=O)N1CCC[C@H]1C(=O)O (some centres not stated),1 (inactive)
5,CCOC(=O)c1ncn2c1CN(C)C(=O)c1cc(F)ccc1-2,0.99 (inactive)
6,CC(=O)[C@]1(O)Cc2c(O)c3c(c(O)c2[C@@H](O[C@H]2C[C@H](N)[C@H](O)[C@H](C)O2)C1)C(=O)c1ccccc1C3=O,0.67 (active)
7,Cc1[nH]c(=O)c(C#N)cc1-c1ccncc1,1.02 (inactive)
8,Nc1nc2c(ncn2COC(CO)CO)c(=O)[nH]1,1.02 (inactive)
9,CCN1CCC[C@H]1CNC(=O)c1c(O)c(Cl)cc(Cl)c1OC,0.77 (active)
10,Cc1cccc(C)c1NC(=O)C(C)N (configuration not stated),1 (inactive)
11,Nc1nnc(-c2cccc(Cl)c2Cl)c(N)n1,0.99 (inactive)
12,CCN1CCCC1CNC(=O)c1cc(S(=O)(=O)CC)c(N)cc1OC (configuration not stated),1.01 (inactive)
13,Clc1ccc2nsnc2c1NC1=NCCN1,0.99 (inactive)
14,CCc1c(C)[nH]c2c1C(=O)C(CN1CCOCC1)CC2 (configuration not stated),1.01 (inactive)
15,COc1ccccc1N1CCN(CC(O)COc2cccc3ccccc23)CC1 (configuration not stated),0.89 (inactive)
16,CN(C)CC[C@@H](c1ccc(Cl)cc1)c1ccccn1,0.91 (inactive)
17,Brc1c(NC2=NCCN2)ccc2nccnc12,0.99 (inactive)
18,O=C1N(c2ccccc2)c2ccccc2C1(Cc1ccncc1)Cc1ccncc1,0.93 (inactive)
19,CN(Cc1cnc2nc(N)nc(N)c2n1)c1ccc(C(=O)N[C@@H](CCC(=O)O)C(=O)O)cc1,0.92 (inactive)
20,Nc1ccn([C@H]2CC[C@@H](CO)O2)c(=O)n1,1.02 (inactive)
21,CCN1CCC[C@H]1CNC(=O)c1cc(S(N)(=O)=O)ccc1OC,0.97 (inactive)
22,Oc1ccc(C2CNCCc3c2cc(O)c(O)c3Cl)cc1 (configuration not stated),0.87 (inactive)
23,NC1CCN(c2cccc(Cl)n2)CC1,0.9 (inactive)
24,COc1ccc(C2CNC(=O)C2)cc1OC1CCCC1 (configuration not stated),0.98 (inactive)
25,CNCC(O)c1ccc(O)c(O)c1 (configuration not stated),1.02 (inactive)
26,OCc1cc(C(O)CNCCCCCCOCCCCc2ccccc2)ccc1O (configuration not stated),1.01 (inactive)

# Reference: PubChem BioAssay
